Rows were chosen to be rich in hits. Some 1.1% of all compounds tested hit in one or more screens of this group.
SK-BR-3 tox 24h: SK-BR-3 proliferation inhibitors, primary screen, cell-based, human, 24 h | viability, % at 10 µM | SK-BR-3 viability, CellTiter-Glo ATP luminescence; stronger effect = lower value | 41,000 compounds, 0.47% hits | AID 847, 2007;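 active means viability at or below the median of all test compounds minus 3 SD, in both replicates if run twice, cut at about 45% in these data; inconclusive means duplicate replicates that disagree with each other; inactive means viability above that cutoff in every replicate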;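 further: 100% = median untreated cell wells and 0% = median positive control drug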
CatB inh: human cathepsin B inhibitors, primary screen, biochemical, fluorogenic substrate; purified cathepsin B, fluorescence; inhibition, %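 (tested at 10 µM)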; 63,000 compounds, 0.1% hits; in the data active means inhibition above about 21%;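 further: 0% = enzyme with no compound and 100% = no enzyme blank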
CatS inh: inhibitors of human cathepsin S, biochemical, compound mixtures; P25774; recombinant cathepsin S, AMC dipeptide fluorescence, pooled mixtures; inhibition, %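 (tested at 5 µM per compound within 10-compound mixtures)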; 62,000 compounds, 0.06% hits; in the data active means inhibition above about 32%, passing the limit was not always enough; inconclusive means no clear call, values can overlap the other calls;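 further: 0% = enzyme without compound and 100% = blank without enzyme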
Target sequence (P25774 115-331 limits assumed): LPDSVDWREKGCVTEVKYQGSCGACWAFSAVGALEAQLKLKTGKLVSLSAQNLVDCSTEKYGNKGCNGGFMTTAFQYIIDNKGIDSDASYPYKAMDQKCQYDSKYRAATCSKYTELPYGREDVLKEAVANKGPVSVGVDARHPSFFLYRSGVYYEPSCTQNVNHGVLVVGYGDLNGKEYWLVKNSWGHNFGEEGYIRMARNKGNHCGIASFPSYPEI
Her2 expr inh: inhibitors of Her2 protein expression, primary screen, SKBR-3 cells, AlphaScreen, 66K library; SKBR-3 HER2 protein level, 18-24 h; stronger effect = lower value; HER2 level % of control, % at 10 µM; Receptor tyrosine-protein kinase erbB-2 (Homo sapiens), P04626; AID 645, 2007; 65,000 compounds, 0.69% hits;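 active means HER2 level under 5% of the carrier-only control; inconclusive means no clear call, values can overlap the other calls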;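 further: 100% = DMSO carrier and 0% = 500 nM PU-H71 HSP90 inhibitor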
CatB mixtures: cathepsin B inhibitors from pooled compounds, primary screen, biochemical, compound mixtures, AMC fluorescence | 62,000 compounds, 0.06% hits | Purified cathepsin B, AMC dipeptide fluorescence | AID 488, 2006 | inhibition, %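 (ten-compound pools at 5 µM per compound and 50 µM total)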 | P07858; in the data active means inhibition above about 22%, passing the limit was not always enough; inconclusive means no clear call, values can overlap the other calls;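 further: 0% = enzyme without compound and 100% = no enzyme blank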
CatL block: inhibitors of human cathepsin L, biochemical | purified cathepsin L, fluorogenic substrate, fluorescence | 58,000 compounds, 0.17% hits | Procathepsin L (Homo sapiens), P07711 | inhibition, %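 (tested at 10 µM)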; in the data active means inhibition above about 45%;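 further: 0% = enzyme with no compound and 100% = no enzyme blank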
* marks the source's active call; other numbers are inactive results; u = inconclusive; x = no result shown.

SMILES | SK-BR-3 tox 24h | CatB inh | CatS inh | Her2 expr inh | CatB mixtures | CatL block
CCN(CC(=O)Nc1ccc2c(c1)CCC2)Cc1nc2ccccc2c(=O)[nH]1 | x | -5 | 2 | 84 | 5 | -7
Cn1c(N2CCC(C(N)=O)CC2)nc2c1c(=O)n(Cc1ccc(Br)cc1)c(=O)n2C | 94 | 4 | 18 | 145 | 5 | 5
CC(Sc1ccc2nnc(-c3ccc(F)cc3)n2n1)C(=O)O (stereo not drawn) | x | 9 | 17 | 75 | 4 | 54*
O=C(NCc1ccc2c(c1)OCO2)c1cc2ncc(Br)cn2n1 | 101 | -6 | 4 | 69 | 4 | -8
CC1(C)CC(=O)C2(CC3=C(CC(C)(C)CC3=O)O2)C(=O)C1 | 90 | -4 | 12 | -33* | 4 | 0
CC1(C)CC(=O)C2=C(C1)Oc1nc3ccccc3cc1C2C(C#N)C#N (stereo not drawn) | 126 | x | x | 7 | x | x
CCCS(=O)(=O)c1nnnn1-c1cccc(OC)c1 | u | -3 | -10 | -22* | -6 | -9
COC(=O)Sc1nc(N2CCOCC2)c2c(c1C#N)CC(C)(C)OC2 | 79 | 47* | x | 110 | x | 3
CC1(C)CC(=O)c2c(noc2-c2ccccc2)C1 | x | 4 | 21 | 107 | 3 | 3
Cc1nnc(SCC(=O)N2c3ccccc3Sc3ccccc32)n1N | 109 | -1 | -10 | 108 | -15 | -1
COc1cc(Cl)c(S(=O)(=O)NCc2cccnc2)cc1Cl | 94 | 3 | -10 | 93 | 2 | 1
COc1ccccc1C(=O)Oc1cc(N)n(S(=O)(=O)c2ccc(C)cc2)n1 | 96 | 12 | -5 | 75 | 18 | -4
Cc1ccc(-c2c3c(=O)n(C)c(=O)n(C)c3cn2Cc2cccnc2)cc1 | 82 | -2 | 3 | 87 | 2 | 2
O=C(O)c1ccccc1NCN1C(=O)C2CC=C(Cl)CC2C1=O (stereo not drawn) | 120 | 1 | -10 | -22* | 11 | -13
COc1ccc(-c2[nH]ncc2-c2ccc3c(c2)OCCO3)c(O)c1 | 97 | 4 | -1 | 33 | 2 | -14
N#C/C(=C/c1ccc(N2CCCCCC2)o1)c1ccc(F)cc1 | 89 | -2 | -23 | -14* | 4 | -2
CCc1nnc(NC(=O)c2cccc(C(=O)Nc3nnc(CC)s3)n2)s1 | 42* | 2 | 6 | 30 | 3 | 7
N=c1n(CCN2CCCC2)c2ccccc2n1CC(O)c1ccco1 (stereo not drawn) | 79 | -2 | 33 | 91 | 43 | -4
O=S(=O)(CCSc1ccccn1)c1nc2ccccc2s1 | 125 | 5 | -1 | -8.5* | 0 | 8
O=C(NCc1ccc2c(c1)OCO2)C1CCCN1C(=O)Nc1cccc(Cl)c1 (stereo not drawn) | 34* | -4 | -11 | 102 | -5 | -10
CCOC(=O)COc1ccc(S(=O)(=O)Nc2ccc3c(c2)OCO3)cc1 | 101 | -1 | 34 | 48 | 7 | 9
CCOc1ccccc1N1CCN(Cc2ccc(OC)c(OC)c2OC)CC1 | 99 | -7 | -8 | 69 | -4 | -4
CC/C(=N\O)c1ccc(O)c(OC)c1 | x | -3 | 13 | 118 | 3 | 7
Cc1ccc(S(=O)(=O)n2nc(OC(=O)c3ccco3)cc2N)cc1 | x | 76* | 19 | 109 | 59* | 12
CC(=O)C(Sc1ncnc2c1nnn2-c1ccc(F)cc1)C(=O)N(C)C (stereo not drawn) | x | 1 | 17 | -10* | 4 | 8

Screens as filed in PubChem.
